# High-throughput results from PubChem.
# The list is not random: actives were taken first. Their share in the collection is about 10%.
# HEK293 tox: cytotoxic compounds in HEK 293 cells | HEK 293 viability, ATP luminescence (CellTiter-Glo), 48-72 h | Potency, µM (doses to about 115 µM), for inactives: at the highest dose activity change, negative = cytotoxicity, most hits filed as inhibitors | 94,000 tested, 6.6% active | AID 1345083; note: nearly all actives have a fitted effect of over 60% in size
#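 Cells seeded first (HEK 293, 250 cells/well), then compound added by pintool. Incubation ran 48 or 72 hr at 37 degree Celsius. CellTiter-Glo was added and luminescence imaged after 10 min at room temperature.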
# GPT2 inhibitor: blocks human glutamate pyruvate transaminase 2; AID 1671188; Recombinant GPT2, coupled pyruvate oxidase/HRP Amplex Red fluorescence; 100,000 tested, 0.25% active; Q8TD30; Potency, µM (top dose mostly 57.7 µM), inactives show at the top dose activity change, negative = inhibition, hits mostly inhibitors; note: nearly all actives have a fitted effect of over 60% in size
#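 Fluorescence read-out: pyruvate from GPT2 turnover coupled to pyruvate oxidase, HRP and Amplex Red (0.2mM ThPP, 0.2U/mL PO and HRP, 50uM Amplex final). Substrates 250uM a-KG, 2mM L-alanine; enzyme 10ng/uL; 30 min RT.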
# 3T3 cytotox: cytotoxic compounds in NIH 3T3 cells. NIH 3T3 viability, CellTiter-Glo ATP luminescence, 48-72 h. Potency, µM (highest dose often 96.7 µM), for inactives: top-dose activity change, negative = cytotoxicity, actives largely listed as inhibitors. 94,000 tested, 4.3% active. AID 1345082; note: nearly all actives have a fitted effect of over 55% in size
#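 Luminescent ATP readout (CellTiter-Glo, 10 min RT) after 48 or 72 hr compound exposure of NIH 3T3 cells seeded at 400 cells/well in 1536-well format; quantitative HTS.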
# NPR1 antag: blocks ANP-stimulated signaling of human Npr1 receptor; 76,000 tested, 1.6% active; P16066; Potency, µM (doses to about 46.3 µM), without a hit: top-dose activity change, negative = inhibition, actives largely listed as inhibitors; AID 1347048; HEK293 hNpr1 GloSensor cGMP, ANP-stimulated luminescence; calls by dose curve; note: nearly all actives have a fitted effect of over 60% in size
#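 HEK293 cells stably expressing human Npr1 and cGMP GloSensor pGS-40F, loaded 2 h with 2% GloSensor reagent, given compound 30 min at room temperature. Luminescence read before and 20 min after 0.1 nM hNppA.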
# Luciferase inh: inhibitors of firefly (Photinus pyralis) luciferase; P08659; Potency, µM (doses to about 115 µM), most hits filed as inhibitors; 76,000 tested, 2.5% active; purified P. pyralis luciferase, luminescence, biochemical; note: nearly all actives have a fitted effect of over 65% in size
# Target sequence (P08659 whole entry, looked up): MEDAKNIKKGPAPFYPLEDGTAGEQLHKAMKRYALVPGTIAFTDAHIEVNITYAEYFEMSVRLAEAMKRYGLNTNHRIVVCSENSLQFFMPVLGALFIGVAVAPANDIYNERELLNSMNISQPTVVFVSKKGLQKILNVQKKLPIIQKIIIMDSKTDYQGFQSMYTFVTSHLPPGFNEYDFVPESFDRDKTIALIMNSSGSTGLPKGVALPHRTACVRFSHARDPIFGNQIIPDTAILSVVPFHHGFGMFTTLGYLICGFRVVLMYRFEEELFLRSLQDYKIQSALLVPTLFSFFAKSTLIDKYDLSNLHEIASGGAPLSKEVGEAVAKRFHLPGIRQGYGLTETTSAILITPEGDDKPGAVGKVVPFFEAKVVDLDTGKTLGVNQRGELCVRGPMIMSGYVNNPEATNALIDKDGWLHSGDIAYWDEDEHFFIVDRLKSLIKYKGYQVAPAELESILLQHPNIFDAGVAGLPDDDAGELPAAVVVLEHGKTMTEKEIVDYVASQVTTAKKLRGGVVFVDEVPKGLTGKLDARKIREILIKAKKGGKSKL
#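 Purified 10nM P. pyralis luciferase with 10uM D-luciferin and 10uM ATP in 50mM Tris acetate pH 7.5, 10mM Mg acetate, 0.01% Tween-20, 0.05% BSA. qHTS titration; luminescence read by CCD imager.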
# Numbers without * were called inactive; i = inactive; ? = inconclusive; nt = no result shown; [ ] = dose if it differs, or a comment. Unless noted, calls come from the whole dose curve; as a rule, active = well fitted curve in the direction sought with a large enough effect; inconclusive = small, poorly fitted or top-dose-only effect, or another doubt; inactive = no such curve, though single readings can be large; an effect the other way counts as inactive or inconclusive. % is set by controls: 0 for no effect and ±100 for the full control effect; potency is the fitted concentration of half-maximal effect.
SMILES,HEK293 tox,GPT2 inhibitor,3T3 cytotox,NPR1 antag,Luciferase inh
Cn1nccc1C(=O)N1C[C@@H](COc2ccccc2)[C@H](C(N)=O)C1,-12%,?,-8%,-9%,i
Cc1cccc(-c2nc3ccc(C(=O)NC4CC4)cc3o2)n1,45µM*,-4%,?,nt,nt
O=C(C1CCCN(C2CCN(c3nnnn3-c3ccccc3)CC2)C1)N1CCCC1 (configuration not stated),i,-1%,1%,7%,i
COc1ccc(-c2onc(C)c2C(=O)NC2CCCc3ccccc32)cc1 (configuration not stated),?,i,?,-5%,28µM*
FC(F)(F)c1cccc(Nc2ncc(-c3cccnc3)c3c2OCC3)c1,?,-3%[88.5 µM],?,-16%[70.6 µM],i
O=C(c1ccccc1F)N1CCCC2(CC(c3cccc(C(F)(F)F)c3)=NO2)C1 (configuration not stated),?,-1%,?,2%,i
CN(C)CC1(O)CCCN(Cc2ccc(-c3ccc(Cl)cc3)o2)C1 (configuration not stated),?,i,?,-3%,i
COc1ccc(Nc2ncc(-c3cccnc3)c3c2OCC3)cc1,?,i,?,12%[70.6 µM],13µM*
Cc1ccc(NC(=O)CC2CCCN(c3cnn(CC4CC4)c(=O)c3)C2)cc1C (configuration not stated),?,i,40µM*,-6%,i
Cc1ccccc1-c1cc(-c2cn[nH]c2)c2cncn2c1,?,-4%[88.5 µM],71µM*,-23%[70.6 µM],i
CC(C)(N)C(=O)NCc1nc(-c2cccc(F)c2)c(-c2ccccn2)[nH]1,?,-18%,-7%,0%,i
CCN1CCN(CCCNC(=O)C2Cn3cccc3C(=O)N2C)CC1 (configuration not stated),i,i,i,-8%,i
C=CCNC(=O)c1cnn2ncccc12,i,4%[88.5 µM],-10%[174 µM],-5%[70.6 µM],50µM*
O=C(NCc1cccs1)c1ccc2oc(-c3ccncc3)nc2c1,?,i,?,nt,nt
O=C(Nc1ccc2c(c1)OCCO2)N1CCCC1Cc1noc(Cc2ccccc2)n1 (configuration not stated),-23%,i,?,nt,nt
COc1cccc(C(=O)N2CCC3(CC2)Cc2ccccc2NC3=O)c1,45µM*,3%,35µM*,-2%,i
CN(C)C(=O)NC1CCN(c2nccc(Nc3ccccc3F)n2)CC1,?,i,?,nt,nt
CN(C)C(=O)NC1CCN(C(=O)c2ccc(-c3cncnc3)cc2)CC1,4%,i,-6%,nt,nt
CC(C)c1nc(-c2ccc(OC3CCN(C(=O)Cc4ccccc4F)C3)cc2)no1 (configuration not stated),35µM*,1%,?,nt,nt
COc1ccc2c(c1)OCC(C(=O)NCCS(=O)(=O)N1CCCC1)C2 (configuration not stated),i,i,1%,-2%,i
Cn1ccc2cc(-c3ccc4c(n3)c(=O)ncn4CC3CC3)ccc21,-22%[172 µM],0%[88.5 µM],?,-11%[70.6 µM],45µM*
CCOC(=O)c1cccc(NC(=O)c2ccc3c(c2)N(C)C2CCCCCN2C3=O)c1 (configuration not stated),32µM*,i,?,-18%,?
COc1ccc(C(=O)NC2CCN(c3ccc4nnc(-c5ccccc5)n4n3)CC2)cc1,79µM*,nt,?,nt,nt
CCOCC1(C)COc2ccc(C(=O)Nc3ccc(OC)nc3)cc2N1 (configuration not stated),?,-15%[88.5 µM],?,-11%[70.6 µM],?
CC(C)=CCN1CC2(CCN(S(=O)(=O)c3cccs3)CC2)CC1=O,-6%,2%,-29%,9%,i
SMILES,HEK293 tox,GPT2 inhibitor,3T3 cytotox,NPR1 antag,Luciferase inh
O=C(NCCNC(=O)c1ccc(-c2cccc(C(F)(F)F)c2)cc1)c1ccccc1,-25%,nt,-6%,nt,nt
COCCNC(=O)CNC(=O)c1cccc(-c2ccc(C(F)(F)F)cc2)c1,?,i,?,nt,nt
O=[S+]([O-])(Nc1cccnc1)c1ccc2c(c1)OCCN(Cc1ccncc1F)C2,-18%[172 µM],i,35µM*,0%[70.6 µM],i
Cn1ncc2c(C(=O)Nc3cccnc3)cc(-c3ccccc3C(F)(F)F)nc21,i,nt,i,nt,nt
Cn1c(CN2C[C@H](O)C[C@H]2c2nc(-c3ccc(OC(F)(F)F)cc3)no2)nc2ccccc21,?,-25%,-27%,-7%,40µM*
Cc1cc(CNC(=O)C(C)Cn2nc(C)nc2C)c2[nH]c(-c3ccccc3)c(C)c2c1 (configuration not stated),?,-10%,?,-19%,20µM*
NC[C@H]1O[C@H](Cc2cc(-c3ccc(F)cc3)on2)CC[C@@H]1O,?,1%[88.5 µM],-6%[174 µM],14µM*,35µM*
CN1CC(=O)N(c2ccc(Cl)cc2)Cc2c(NCCCc3ccccc3)ncnc21,?,i,32µM*,-21%,40µM*
O=C(C1CCN(Cc2ccccc2-c2ccccc2F)CC1)N1CCN(Cc2ccccc2)CC1,35µM*,nt,25µM*,nt,nt
Cn1cc(CN2CCCC23CCN(c2ccc(C(F)(F)F)cn2)CC3)cc1C#N,?,-1%,?,-19%,i
Cc1cc2cc(-c3c(C)noc3C)nc(NC3CCN(C)CC3)c2o1,100µM*,1%[88.5 µM],35µM*,4%[70.6 µM],i
COCCOCc1nc(C2CCN(C(=O)NC(C)C)CC2)no1,i,-1%,i,-1%,i
O=C(Cc1ccc2c(c1)OCCCO2)NC1CCCc2c1[nH]c1ccccc21 (configuration not stated),?,4%,?,-10%,i
Cc1ccc(NC(=O)N2C[C@@H](F)C[C@H]2C(=O)N2CCc3ccccc3C2)cc1F,40µM*,3%,35µM*,-1%,i
O=C(CCc1cc2n(n1)CCCNC2)NCc1csc2c1CCCC2,-6%,?,0%,0%,i
COc1ccccc1-c1cccc(CN2CCC(NC(=O)c3ccc(C)cc3)CC2)c1,50µM*,1%,?,nt,nt
